Laboratory results published in PubChem BioAssay (Tox21).
Records with an inconclusive call do not appear. The source made the active and inactive calls. Unless noted, the call rests on the fitted dose curve; in most records, active means well fitted curve in the direction sought with a large enough effect in the repeat runs; inconclusive means weak or mixed curves; inactive means no such curve, though single readings can be large; an effect the other way counts as inactive or inconclusive.

Legend:
[1] = qHTS assay to identify small molecule that activate the aryl hydrocarbon receptor (AhR) signaling pathway - cell viability counter screen (AID 743086);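 further: HepG2 liver cells carrying the AhR DRE luciferase reporter; series mostly up to about 70 µM; nearly all actives have a fitted effect of over 45% in size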
Outline: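 HepG2-AhR-luc (HG2L7.5c1) cells, 4000/well, were preincubated 5 h at 37C, exposed to compound in qHTS format for 24 hr at 37C, then given CellTiter-Fluor for 30 min; viability was read as fluorescence in the reporter wells.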

[2] = qHTS assay to identify small molecule antagonists of the peroxisome proliferator-activated receptor gamma (PPARg) signaling pathway - cell viability counter screen (AID 743194); further: nearly all actives have a fitted effect of over 55% in size
Outline: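 PPARg-UAS-bla HEK293H cells were plated, rested 5 h at 37 C, then treated with compounds plus rosiglitazone (50 nM final) for 17 h at 37 C; viability was then read by CellTiter-Glo luminescence after 30 min at room temperature.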

[3] = qHTS assay for small molecule agonists of the antioxidant response element (ARE) signaling pathway (AID 743202; active means well fitted activation curve with a large enough effect in the signal ratio in the repeat runs, not every such curve was filed as active; the % refers to the signal ratio; further: potency means the concentration at half of the fitted maximal effect)
Outline: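 Read-out: LiveBLAzer B/G FRET substrate fluorescence after 2 h at room temperature, following 16 h compound treatment at 37 C of HepG2 cells carrying an ARE-driven beta-lactamase reporter.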

[4] = qHTS assay for small molecule agonists of the antioxidant response element (ARE) signaling pathway - cell viability counter screen (AID 743203; calls by dose curve; further: nearly all actives have a fitted effect of over 55% in size)
Outline: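 Cells (ARE-bla HepG2, 2,000/well) receive DMSO-dissolved compounds after a 5 hrs rest. Plates incubate 16 hrs at 37C/5% CO2. CellTiter-Glo luminescence is then recorded after 30 min at room temperature.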

[5] = qHTS assay for small molecule activators of the heat shock response signaling pathway - cell viability counter screen (AID 743209); further: nearly all actives have a fitted effect of over 50% in size
Outline: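 Quantitative HTS format, Tox21 10K library. HeLa cells carrying an HSE-driven beta-lactamase reporter were treated 5 h at 37 C, then assessed for viability by CellTiter-Glo luminescence.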

[6] = qHTS assay to identify small molecule agonists of the peroxisome proliferator-activated receptor delta (PPARd) signaling pathway - cell viability counter screen (AID 743211); further: nearly all actives have a fitted effect of over 55% in size
Outline: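 Viability was measured as CellTiter-Glo luminescence (30 min, room temperature) in the same wells as the beta-lactamase readout. GeneBLAzer PPARd UAS-bla HEK293H cells received compound after 5 h plating and were incubated 17 h at 37 C.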

[7] = biological target: Peroxisome proliferator-activated receptor delta (Homo sapiens) (UniProt Q03181); assay: qHTS assay to identify small molecule agonists of the peroxisome proliferator-activated receptor delta (PPARd) signaling pathway (AID 743212; calls by dose curve)
Chain of Peroxisome proliferator-activated receptor delta (Homo sapiens) (Q03181 whole entry, looked up): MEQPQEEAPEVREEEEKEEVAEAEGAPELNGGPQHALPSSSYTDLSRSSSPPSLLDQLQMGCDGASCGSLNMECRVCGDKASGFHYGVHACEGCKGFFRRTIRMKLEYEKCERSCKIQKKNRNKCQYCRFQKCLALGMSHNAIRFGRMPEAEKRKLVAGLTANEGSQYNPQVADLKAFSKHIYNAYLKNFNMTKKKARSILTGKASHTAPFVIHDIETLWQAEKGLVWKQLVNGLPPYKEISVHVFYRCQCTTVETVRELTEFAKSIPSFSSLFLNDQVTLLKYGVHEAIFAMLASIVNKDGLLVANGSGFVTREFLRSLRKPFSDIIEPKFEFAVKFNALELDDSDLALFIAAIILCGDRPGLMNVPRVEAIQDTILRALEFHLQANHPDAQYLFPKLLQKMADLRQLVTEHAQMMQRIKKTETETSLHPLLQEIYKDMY
Outline: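 GeneBLAzer PPARd UAS-bla HEK293H cells (beta-lactamase reporter under UAS control), plated and rested 5 h at 37 C, then exposed to compounds in DMSO at 37 C; LiveBLAzer B/G FRET substrate added, 2 h room temperature, fluorescence read.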

[8] = qHTS assay to identify small molecule antagonists of the peroxisome proliferator-activated receptor delta (PPARd) signaling pathway - cell viability counter screen (AID 743213); further: nearly all actives have a fitted effect of over 50% in size
Outline: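 Agonist-stimulated (L165041, 300 nM final) HEK293H PPARd UAS-bla cells are exposed to compounds for 17 h at 37 C, and ATP-based luminescence (CellTiter-Glo) from the same wells reports cytotoxicity.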

[9] = biological target: Peroxisome proliferator-activated receptor delta (Homo sapiens) (UniProt Q03181); assay: qHTS assay to identify small molecule antagonists of the peroxisome proliferator-activated receptor delta (PPARd) signaling pathway (AID 743215; active means well fitted inhibition curve with a large enough effect in the signal ratio in the repeat runs, not every such curve was filed as active; the % refers to the signal ratio; further: series mostly up to about 62 µM)
Outline: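 Antagonist-mode beta-lactamase reporter screen: HEK293H cells with UAS-bla under PPARd control, stimulated by 300 nM L165041 (final) alongside test compound for 17 h at 37 C, then FRET fluorescence after 2 h substrate incubation.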

[10] = biological target: Bile acid receptor (Homo sapiens) (UniProt Q96RI1); assay: qHTS assay to identify small molecule antagonists of the farnesoid-X-receptor (FXR) signaling pathway (AID 743217; active means well fitted inhibition curve with a large enough effect in the signal ratio in the repeat runs, not every such curve was filed as active; the % refers to the signal ratio)
Chain of Bile acid receptor (Homo sapiens) (Q96RI1 whole entry, looked up): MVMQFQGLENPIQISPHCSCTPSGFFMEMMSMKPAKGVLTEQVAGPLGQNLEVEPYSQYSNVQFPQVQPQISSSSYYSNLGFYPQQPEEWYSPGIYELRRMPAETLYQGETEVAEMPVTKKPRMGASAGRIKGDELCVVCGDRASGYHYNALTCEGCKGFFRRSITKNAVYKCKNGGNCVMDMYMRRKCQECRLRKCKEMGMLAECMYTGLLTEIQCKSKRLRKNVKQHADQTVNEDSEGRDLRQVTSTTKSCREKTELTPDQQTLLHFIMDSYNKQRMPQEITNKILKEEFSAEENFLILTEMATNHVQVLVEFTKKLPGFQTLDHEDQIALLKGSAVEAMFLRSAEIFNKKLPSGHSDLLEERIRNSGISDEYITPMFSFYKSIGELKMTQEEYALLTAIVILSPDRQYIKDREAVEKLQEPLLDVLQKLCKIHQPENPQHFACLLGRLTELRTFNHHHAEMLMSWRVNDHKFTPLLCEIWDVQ
Outline: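 Beta-lactamase reporter under UAS control in HEK 293T cells; compound exposure 16 h at 37 °C in the presence of chenodeoxycholic acid (50 uM final); signal from B/G FRET substrate after 2 h at room temperature.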

[11] = qHTS assay to identify small molecule agonists of the farnesoid-X-receptor (FXR) signaling pathway - cell viability counter screen (AID 743218); further: nearly all actives have a fitted effect of over 45% in size
Outline: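 In GeneBLAzer FXR-UAS-bla HEK 293T cells, compounds act for 16 h at 37 C. Cell viability is then scored in the reporter wells by CellTiter-Glo, 30 min at RT, luminescence.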

[12] = biological target: Bile acid receptor (Homo sapiens) (UniProt Q96RI1); assay: qHTS assay to identify small molecule agonists of the farnesoid-X-receptor (FXR) signaling pathway (AID 743220; active means well fitted activation curve with a large enough effect in the signal ratio in the repeat runs, not every such curve was filed as active; the % refers to the signal ratio)
Outline: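 Beta-lactamase reporter under UAS control in GeneBLAzer FXR HEK 293T cells (5000/well) measured with LiveBLAzer FRET substrate after 2 h at room temperature. Compound exposure lasted 16 h at 37C.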

[13] = qHTS assay to identify small molecule antagonists of the farnesoid-X-receptor (FXR) signaling pathway - cell viability counter screen (AID 743221; active means well fitted cell-killing curve with a large enough effect in the repeat runs, not every such curve was filed as active; further: nearly all actives have a fitted effect of over 50% in size)
Outline: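 Cytotoxicity counter screen run in the FXR-bla reporter wells: HEK 293T cells exposed to compound with 50 uM (final) chenodeoxycholic acid for 16 h, 37 C, then viability measured by CellTiter-Glo luminescence after 30 min, room temperature.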

[14] = biological target: Vitamin D3 receptor (Homo sapiens) (UniProt P11473); assay: qHTS assay to identify small molecule agonists of the vitamin D receptor (VDR) signaling pathway (AID 743222; calls by dose curve)
Chain of Vitamin D3 receptor (Homo sapiens) (P11473 whole entry, looked up): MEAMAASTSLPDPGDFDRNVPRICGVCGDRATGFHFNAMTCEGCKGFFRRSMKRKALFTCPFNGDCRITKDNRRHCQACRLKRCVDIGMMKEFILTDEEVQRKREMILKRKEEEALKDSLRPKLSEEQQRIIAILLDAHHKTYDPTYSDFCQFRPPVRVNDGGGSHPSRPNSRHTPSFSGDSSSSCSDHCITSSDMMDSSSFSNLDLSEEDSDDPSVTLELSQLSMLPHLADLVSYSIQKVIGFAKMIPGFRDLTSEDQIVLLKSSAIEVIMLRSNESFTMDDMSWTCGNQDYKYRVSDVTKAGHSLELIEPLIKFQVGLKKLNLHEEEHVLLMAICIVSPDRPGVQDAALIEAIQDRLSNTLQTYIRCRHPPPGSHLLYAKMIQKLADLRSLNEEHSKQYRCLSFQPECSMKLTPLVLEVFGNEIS
Outline: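 Agonist activity measured in VDR-bla reporter cells. Exposure 16 h, 37C, 5% CO2; detection by B/G FRET substrate, 2 h RT.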

[15] = qHTS assay for small molecule activators of the heat shock response signaling pathway (AID 743210; active means well fitted activation curve with a large enough effect in the signal ratio in the repeat runs, with a control signal flat, not every such curve was filed as active; the % refers to the signal ratio; further: series mostly up to about 63 µM)
Outline: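 HSE-bla HeLa cells (beta-lactamase reporter under heat shock response elements) were exposed to compounds for 5 h at 37 C, then loaded with LiveBLAzer B/G FRET substrate for 2.5 h at room temperature before fluorescence reading.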

[16] = biological target: Peroxisome proliferator-activated receptor gamma (Homo sapiens) (UniProt P37231); assay: qHTS assay to identify small molecule antagonists of the peroxisome proliferator-activated receptor gamma (PPARg) signaling pathway (AID 743191; calls by dose curve; further: series mostly up to about 63 µM; nearly all actives have a fitted effect of over 30% in size)
Chain of Peroxisome proliferator-activated receptor gamma (Homo sapiens) (P37231 whole entry, looked up): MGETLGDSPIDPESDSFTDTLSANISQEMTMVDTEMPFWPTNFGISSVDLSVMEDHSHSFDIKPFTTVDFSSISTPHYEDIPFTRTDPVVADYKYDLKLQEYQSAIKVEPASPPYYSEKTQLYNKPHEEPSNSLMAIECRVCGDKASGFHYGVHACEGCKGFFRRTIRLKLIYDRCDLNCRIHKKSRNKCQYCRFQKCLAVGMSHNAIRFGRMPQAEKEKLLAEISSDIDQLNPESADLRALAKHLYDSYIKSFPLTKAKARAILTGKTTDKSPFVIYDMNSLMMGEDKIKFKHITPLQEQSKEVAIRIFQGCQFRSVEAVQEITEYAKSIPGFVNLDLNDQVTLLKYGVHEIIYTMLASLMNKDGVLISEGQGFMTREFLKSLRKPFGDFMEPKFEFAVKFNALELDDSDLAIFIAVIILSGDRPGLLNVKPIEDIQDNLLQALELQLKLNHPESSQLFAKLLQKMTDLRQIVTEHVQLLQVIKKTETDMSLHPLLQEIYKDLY
Outline: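 GeneBLAzer PPARg UAS-bla HEK293H cells carrying a UAS-driven beta-lactamase reporter were plated at 3000 cells/well, preincubated 5 h at 37C, then given compound for 17 h at 37C; LiveBLAzer B/G FRET substrate was read after 1 h at room temperature.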

[17] = biological target: Vitamin D3 receptor (Homo sapiens) (UniProt P11473); assay: qHTS assay to identify small molecule antagonists of the vitamin D receptor (VDR) signaling pathway (AID 743223; active means well fitted inhibition curve with a large enough effect in the signal ratio in the repeat runs, not every such curve was filed as active; the % refers to the signal ratio)
Outline: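 Antagonist mode: compound added to VDR-bla cells alongside agonist 1alpha,25-dihydroxyvitamin D3 (3 nM final), incubation 16 h at 37C. Read-out is LiveBLAzer FRET fluorescence, 2 h at room temperature.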

[18] = qHTS assay to identify aromatase inhibitors - cell viability counter screen (AID 743084);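 further: cells stimulated with testosterone during compound exposure; nearly all actives have a fitted effect of over 55% in size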
[19] = biological target: Peroxisome proliferator-activated receptor gamma (Homo sapiens) (UniProt P37231); assay: qHTS assay to identify small molecule agonists of the peroxisome proliferator-activated receptor gamma (PPARg) signaling pathway (AID 743094; active means well fitted activation curve with a large enough effect in the signal ratio in the repeat runs, not every such curve was filed as active; the % refers to the signal ratio)
Outline: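 Stably transfected HEK293H cells (GeneBLAzer PPARg UAS-bla) were incubated with test substances for 17 h at 37C after a 5 h pre-incubation; beta-lactamase activity was then detected by FRET substrate fluorescence.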
On the % scale 0 is the no-effect control and ±100 the full control effect.

O=C(O)CONC(=O)c1ccccc1
inactive: Potency [1] | outcome [2] | Potency [3] | outcome [4] | Potency [5] | outcome [6] | outcome [7] | outcome [8] | outcome [9] | outcome [10] | outcome [11] | outcome [12] | outcome [13] | outcome [14]

CCn1cc(C(=O)O)c(=O)c2cnc(N3CCCC3)nc21
inactive: Potency [1] | activity change, negative = cytotoxicity [2] -3.06% [at 13.2 µM] | activation [3] -1.91% [at 8.36 µM] | viability change, negative = cytotoxic [4] 0.125% [at 8.36 µM] | activity change, negative = cytotoxicity [5] 1.32% [at 13.2 µM] | activation [15] -0.943% [at 13.2 µM] | activity change, negative = cytotoxicity [6] 3.01% [at 13.2 µM] | activation [7] -4.9% [at 13.2 µM] | viability change, negative = cytotoxic [8] -17.7% [at 13.7 µM] | ratio activity, negative = inhibition [9] -14.6% [at 13.7 µM] | activity change, negative = inhibition [10] 6.21% [at 13.2 µM] | viability change, negative = cytotoxic [11] -3.43% [at 13.2 µM] | activation [12] -0.921% [at 13.2 µM]

CCC(=O)Oc1ccc2c(c1)CC[C@@H]1[C@@H]2CC[C@@]2(C)[C@H]1C[C@@H](OC(=O)CC)[C@@H]2OC(=O)CC
inactive: outcome [16] | outcome [2] | Potency [3] | outcome [4] | Potency [5] | outcome [6] | outcome [8] | outcome [10] | outcome [12] | outcome [14] | outcome [17]

C=CC(=O)OCC1CCCO1 (stereo not given)
inactive: Potency [18] | Potency [19] | outcome [2] | outcome [4] | Potency [5] | outcome [15] | outcome [6] | outcome [7] | outcome [8] | outcome [9] | outcome [10] | outcome [11] | outcome [12] | outcome [13]

COc1cc2c(cc1OC)CN(C(=O)[C@H](C)N[C@@H](CCc1ccccc1)C(=O)O)[C@H](C(=O)O)C2
inactive: outcome [2] | Potency [3] | outcome [4] | Potency [5] | outcome [15] | outcome [6] | outcome [7] | outcome [8] | outcome [9] | outcome [11] | outcome [13]

C/C(=C1\CCOC(=O)S1)N(C=O)Cc1cnc(C)nc1N
inactive: outcome [2] | Potency [3] | outcome [4] | Potency [5] | outcome [7] | outcome [8] | outcome [9] | outcome [10] | outcome [12] | outcome [13] | outcome [14] | outcome [17]

CCOC(CN1CCN(CC(C)C(=O)c2ccccc2)CC1)c1ccccc1 (stereo not given)
inactive: Potency [18] | Potency [19] | outcome [2] | Potency [5] | outcome [15] | outcome [6] | outcome [7] | outcome [8] | outcome [9] | outcome [13]
active: Potency [3] 10.3 µM

CC12CCC(C1)C(C)(C)C2O (stereo not given)
inactive: Potency [18] | Potency [1] | Potency [19] | outcome [4] | Potency [5] | outcome [15] | outcome [6] | outcome [7] | outcome [8] | outcome [9] | outcome [10] | outcome [11] | outcome [12] | outcome [14] | outcome [17]

CCOc1cccc(N)c1
inactive: Potency [18] | Potency [1] | outcome [16] | outcome [2] | Potency [3] | Potency [5] | outcome [15] | outcome [6] | outcome [7] | outcome [8] | outcome [9] | outcome [11] | outcome [14] | outcome [17]

CC(C)(CO)C(O)C(=O)NCCCO (stereo not given)
inactive: Potency [18] | Potency [1] | outcome [2] | Potency [3] | Potency [5] | outcome [15] | outcome [6] | outcome [7] | outcome [8] | outcome [9] | outcome [10] | outcome [11] | outcome [12] | outcome [14] | outcome [17]

O=Cc1ccccc1Cl
inactive: Potency [1] | Potency [19] | outcome [16] | outcome [2] | Potency [3] | Potency [5] | outcome [15] | outcome [6] | outcome [8] | outcome [10] | outcome [12] | outcome [13] | outcome [14] | outcome [17]

CC1=C(O)C(=O)C(C)O1 (stereo not given)
inactive: Potency [18] | Potency [1] | outcome [2] | Potency [3] | outcome [4] | Potency [5] | outcome [15] | outcome [6] | outcome [7] | outcome [8] | outcome [9] | outcome [10] | outcome [12] | outcome [13]

[O-][n+]1cccc(/C(Cl)=N/OC[C@@H](O)CN2CCCCC2)c1
inactive: outcome [2] | Potency [3] | outcome [4] | Potency [5] | outcome [15] | outcome [6] | outcome [7] | outcome [8] | outcome [9] | outcome [13]

CC(C)C[C@@H]1[C@H](c2ccccc2)OC(=O)N1CCCN1CCCCCC1
inactive: outcome [16] | outcome [2] | Potency [3] | outcome [4] | Potency [5] | outcome [7] | outcome [8] | outcome [9] | outcome [13]

COC(=O)CCCCC(CCSS/C(CCO)=C(\C)N(C=O)Cc1cnc(C)nc1N)SC(C)=O (stereo not given)
inactive: outcome [16] | outcome [2] | Potency [3] | outcome [4] | Potency [5] | outcome [6] | outcome [7] | outcome [8] | outcome [9] | outcome [10] | outcome [11] | outcome [12] | outcome [13]

CC1=C(C(=O)O)N2C(=O)[C@@H](NC(=O)[C@H](N)c3ccccc3)[C@H]2SC1
inactive: Potency [18] | Potency [1] | Potency [19] | outcome [2] | Potency [5] | outcome [15] | outcome [6] | outcome [7] | outcome [8] | outcome [13] | outcome [14] | outcome [17]

CN(C)CC/C=C1/c2ccccc2COc2ccc(CC(=O)O)cc21
inactive: outcome [2] | Potency [3] | outcome [4] | Potency [5] | outcome [15] | outcome [6] | outcome [11] | outcome [13]

CC1c2ccccc2CN1NC(=O)c1ccc(Cl)c(S(N)(=O)=O)c1 (stereo not given)
inactive: Potency [1] | Potency [19] | outcome [16] | outcome [2] | Potency [3] | outcome [4] | Potency [5] | outcome [6] | outcome [7] | outcome [8] | outcome [10] | outcome [11] | outcome [12] | outcome [14] | outcome [17]
